Measured values as given in the supplement of paper PMC10646978.
± gives the standard deviation.

Legend:
Conditions in all cases: modulator concentration 10 µM
[1] = system: RAW-Dual (murine macrophage reporter line); assay: NF-kB reporter (SEAP) activity fold change vs agonist alone; higher = enhanced NF-kB activity
How it was run: (§1)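 Overnight stimulation with a PRR agonist followed pre-incubation for 1 hour at 37 °C with compound at 10 μM final. This was done in RAW-Dual murine macrophage reporter cells seeded at 50 000 per well in 384-well plates. NF-κB (SEAP, QUANTI-Blue absorbance at 620 nm) and IRF (Lucia luciferase, QUANTI-Luc luminescence) were read from the supernatant. Each reporter's fold change relative to the mean agonist-only control on the same plate was averaged over replicate plates.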

[2] = system: RAW-Dual (murine macrophage reporter line); assay: IRF reporter (Lucia luciferase) activity fold change vs agonist alone; higher = enhanced IRF activity
How it was run: as §1

[3] = system: RAW-Dual (murine macrophage reporter line); assay: viability score (confluency relative to resting cells, overnight) (fraction); higher = more viable, active = viable (0.7 or more)
How it was run: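 A compound met the cutoff when both of two confluency masks exceeded 70% of resting cells. Those masks were made with IncuCyte software from IncuCyte images of RAW-Dual macrophages treated overnight at 10 μM final. This is the basis of the viability score, which is confluency relative to resting cells.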

[4] = agonist: CpG ODN 1826 0.5 ug/mL

SMILES | NF-kB reporter [1, 4] | NF-kB reporter ([1]; agonist: LPS 0.1 ug/mL) | NF-kB reporter ([1]; agonist: MPLA […]) | IRF reporter ([2]; agonist: 3'3'-cGAMP 10 ug/mL) | IRF reporter ([2]; agonist: LPS 0.1 ug/mL) | IRF reporter ([2]; agonist: MPLA […]) | viability score [3]
CC1(C)CC(=O)C2=C(C1)OC(N)=C(C#N)C2C1CC=CCC1 (configuration not stated) | 1.02 ± 0.061 | 1.08 ± 0.099 | 1.11 ± 0.068 | 1.23 ± 0.041 | 1.29 ± 0.18 | 1.14 ± 0.12 | 0.9 (active)
O=[N+]([O-])c1ccc(CN2c3ccccc3C3=C(CCCC3)C23CCCCC3)cc1 | 0.959 ± 0.074 | 1.04 ± 0.08 | 0.936 ± 0.1 | 0.951 ± 0.057 | 1.33 ± 0.16 | 1.6 ± 0.27 | 1.03 (active)
CN(C)c1ccc(C=C(C#N)c2nc(-c3cc4ccccc4oc3=O)cs2)cc1 | 0.972 ± 0.057 | 1.04 ± 0.13 | 0.955 ± 0.079 | 0.86 ± 0.03 | 1.36 ± 0.091 | 1.15 ± 0.24 | 1.01 (active)
CN1CCN(C2=Nc3cc(Cl)ccc3Nc3ccccc32)CC1 | 0.713 ± 0.058 | 0.941 ± 0.057 | 1.13 ± 0.1 | 0.924 ± 0.064 | 1.47 ± 0.11 | 1.46 ± 0.12 | 0.981 (active)
CC1COc2c(N3CCN(C)CC3)c(F)cc3c(=O)c(C(=O)O)cn1c23 (configuration not stated) [Prestw-237] | 1.46 ± 0.24 | 1.01 ± 0.12 | 1.12 ± 0.16 | 1.14 ± 0.033 | 0.8 ± 0.078 | 0.894 ± 0.15 | 0.983 (active)
CC(=O)Nc1ccc(CC(=O)N2C3C=CCC2CC3)cc1 (configuration not stated) | 1.32 ± 0.32 | 1.06 ± 0.059 | 1.04 ± 0.14 | 1.01 ± 0.034 | 1.23 ± 0.14 | 1.14 ± 0.19 | 0.954 (active)
CCCCCCC1OCC2(CO)C(C)C=C(C)C1C2C (configuration not stated) | 0.532 ± 0.075 | 0.697 ± 0.082 | 0.716 ± 0.067 | 1.31 ± 0.075 | 1.05 ± 0.17 | 1.21 ± 0.24 | 0.898 (active)
S=C(NCCN1CCOCC1)Nc1ccc(Cl)cc1 | 1 ± 0.23 | 0.966 ± 0.1 | 0.886 ± 0.12 | 0.71 ± 0.019 | 1.22 ± 0.16 | 1.13 ± 0.12 | 0.986 (active)
NNC(=O)CN1C(=O)C2CC=C(Cl)CC2C1=O (configuration not stated) | 0.984 ± 0.062 | 0.976 ± 0.085 | 0.954 ± 0.035 | 0.999 ± 0.088 | 1.06 ± 0.058 | 0.917 ± 0.18 | 0.999 (active)
Cc1nc2c(ccc3ccccc32)c(O)c1CN1CCCC1 | 0.283 ± 0.029 | 0.968 ± 0.076 | 0.95 ± 0.044 | 0.882 ± 0.073 | 1.06 ± 0.11 | 0.808 ± 0.17 | 1 (active)
CCCC1=NN2C(=N)C(=Cc3ccc(OCc4ccc(F)cc4)c(OCC)c3)C(=O)N=C2S1 | 0.992 ± 0.1 | 1.03 ± 0.057 | 0.97 ± 0.084 | 0.965 ± 0.04 | 1.59 ± 0.17 | 1.19 ± 0.073 | 1.01 (active)
CCCCC1=NC2(CCCC2)C(=O)N1Cc1ccc(-c2ccccc2-c2nn[nH]n2)cc1 | 1.05 ± 0.079 | 0.951 ± 0.08 | 0.978 ± 0.026 | 0.948 ± 0.052 | 1.01 ± 0.15 | 0.945 ± 0.18 | 1 (active)
O=C(Nc1nc2ccc(Cl)cc2s1)c1ccc(Br)s1 | 0.998 ± 0.062 | 0.927 ± 0.072 | 0.924 ± 0.025 | 0.975 ± 0.043 | 1.06 ± 0.054 | 1.09 ± 0.11 | 0.999 (active)
CC1CCN(C2CC(=O)N(c3ccc(S(=O)(=O)N4CCOCC4)cc3)C2=O)CC1 (configuration not stated) | 0.986 ± 0.082 | 1.02 ± 0.065 | 0.843 ± 0.05 | 1.02 ± 0.025 | 1.33 ± 0.096 | 0.995 ± 0.23 | 1 (active)
CSc1cc(C=NO)c(SC)s1 | 0.874 ± 0.08 | 0.799 ± 0.1 | 0.886 ± 0.085 | 0.713 ± 0.043 | 0.975 ± 0.15 | 1.01 ± 0.27 | 0.285 (inactive)
Nc1nc(=O)[nH]cc1F | 0.84 ± 0.12 | 1.07 ± 0.085 | 1.08 ± 0.11 | 1.02 ± 0.049 | 1.23 ± 0.071 | 1.33 ± 0.11 | 1.01 (active)
COS(=O)(=O)[O-].C[N+]1(C)CCC(=C(c2ccccc2)c2ccccc2)CC1 | 1.35 ± 0.061 | 1.09 ± 0.093 | 1.76 ± 0.32 | 0.849 ± 0.047 | 0.979 ± 0.15 | 0.823 ± 0.18 | 0.958 (active)
CC(C(=O)O)c1ccc(CC2CCCC2=O)cc1 (configuration not stated) | 0.81 ± 0.11 | 1.03 ± 0.26 | 0.906 ± 0.066 | 0.916 ± 0.042 | 1.19 ± 0.18 | 1.25 ± 0.27 | 1 (active)
O=C(Cn1cnc(-c2ccc(Cl)cc2)cc1=O)N1CCOCC1 | 1.07 ± 0.29 | 0.924 ± 0.047 | 0.925 ± 0.07 | 0.933 ± 0.032 | 1.09 ± 0.17 | 1.09 ± 0.21 | 1 (active)
CN1CCC(=C2c3ccccc3C=Cc3ccccc32)CC1.Cl | 0.727 ± 0.13 | 0.808 ± 0.067 | 0.904 ± 0.048 | 0.794 ± 0.049 | 1 ± 0.19 | 0.974 ± 0.2 | 0.651 (inactive)
O=Cc1ccc(OC(=O)c2cccc(C(=O)Oc3ccc(C=O)cc3)c2)cc1 | 0.813 ± 0.064 | 0.851 ± 0.052 | 1.02 ± 0.092 | 0.975 ± 0.064 | 1.52 ± 0.088 | 1.69 ± 0.14 | 0.989 (active)
COc1cc(C(=O)NCCCCc2ccccc2)cc(OC)c1OC | 1.09 ± 0.095 | 1.04 ± 0.068 | 0.994 ± 0.034 | 0.906 ± 0.14 | 0.993 ± 0.068 | 0.983 ± 0.14 | 0.995 (active)
CN1CCN(c2ccc(-c3cccc(NC(=O)COc4ccc(Cl)cc4Cl)c3)nn2)CC1 | 0.46 ± 0.09 | 0.922 ± 0.086 | 1 ± 0.13 | 0.65 ± 0.043 | 1.16 ± 0.18 | 1.12 ± 0.29 | 0.982 (active)
CC(O)(CNC(=O)CSc1ccc(F)cc1)c1ccc(-c2ccccc2)cc1 (configuration not stated) | 1.02 ± 0.067 | 0.973 ± 0.092 | 0.935 ± 0.038 | 0.685 ± 0.049 | 1.11 ± 0.072 | 0.921 ± 0.1 | 0.992 (active)
O=C(NC(Cc1cc(=O)[nH]c2ccccc12)C(=O)O)c1ccc(Cl)cc1 (configuration not stated) | 1.4 ± 0.19 | 1.19 ± 0.21 | 0.968 ± 0.055 | 0.918 ± 0.03 | 1.32 ± 0.16 | 1.09 ± 0.16 | 0.992 (active)
Cc1cc(C)nc(SCCCCSc2nc(C)cc(C)n2)n1 | 1.03 ± 0.062 | 0.975 ± 0.14 | 0.944 ± 0.025 | 1.13 ± 0.14 | 0.979 ± 0.11 | 0.909 ± 0.21 | 0.996 (active)
